Source: PubChem BioAssay
Sfp inh: Sfp phosphopantetheinyl transferase inhibition; Q9F4F7; Biochemical Sfp PPTase activity, qHTS; Potency, µM, without a hit: largest response in the series, negative = inhibition, actives largely listed as inhibitors; 310,000 tested, 3.5% active;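 further: the enzyme is Sfp with the accession as filed and its product quenches rhodamine fluorescence; 0% = enzyme reaction without inhibitor and -100% = no enzyme wells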
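Fluorescence-quenching assay: 15 nM Sfp-PPTase preincubated 15 min at room temperature with compound, then 5 uM rhodamine-CoA and 12.5 uM BHQ-2-labelled YbbR peptide added. Fluorescence (ex 525/em 598 nm) read at start and after 30 min; difference gives rate.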
HP1b binding inh: HP1-beta chromodomain-methylated histone interaction inhibition; AlphaScreen HP1-beta / biotin-H3K9me3 peptide binding; 390,000 tested, 0.56% active; Potency, µM (titrated, usually from 114 µM), inactives show at the highest dose activity change, negative = inhibition, most hits filed as inhibitors; P83916; AID 540317; further: nearly all actives have a fitted effect of over 70% in size
Target sequence (P83916 whole entry, looked up): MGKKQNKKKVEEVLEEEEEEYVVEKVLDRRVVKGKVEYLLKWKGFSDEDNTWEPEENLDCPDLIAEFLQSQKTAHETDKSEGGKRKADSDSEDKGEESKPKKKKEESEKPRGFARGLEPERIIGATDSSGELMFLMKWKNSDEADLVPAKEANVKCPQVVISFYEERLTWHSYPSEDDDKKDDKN
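HP1-beta protein (50 nM final) preincubated 30 min at room temperature with biotinylated H3(1-18)K9me3 peptide (50 nM) in PBS pH 7.4, 0.01% Tween-20, then compound added for 30 min. AlphaScreen streptavidin donor/nickel chelate acceptor beads (10 ug/mL final), 30 min dark, luminescence read.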
JMJD2A Tudor inh: inhibitors of human JMJD2A Tudor domain. O75164. AlphaScreen JMJD2A-Tudor / H3K4me3 peptide binding. Potency, µM (top dose mostly 114 µM), for inactives: top-dose activity change, negative = inhibition, usual class: inhibitors. AID 504339. 390,000 tested, 4.4% active; further: on the % scale 0 is the no-effect control and ±100 the full control effect; nearly all actives have a fitted effect of over 50% in size
BAZ2B block: BAZ2B (human) inhibition. AID 504333. 360,000 tested, 4.4% active. Potency, µM (highest dose often 114 µM), inactives show top-dose activity change, negative = inhibition, actives largely listed as inhibitors. AlphaScreen BAZ2B-H3K14Ac peptide displacement; further: on the % scale 0 is the no-effect control and ±100 the full control effect; nearly all actives have a fitted effect of over 60% in size
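AlphaScreen luminescence quantifies BAZ2B engagement of H3K14Ac peptide; the protein and biotinylated peptide are both at 50 nM final, buffer PBS pH 7.4 with 0.01% Tween-20, all steps at room temperature.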
G9a block: inhibitors of human histone lysine methyltransferase G9a; G9a H3K9 monomethylation, AlphaScreen, 2 h; AID 504332; Q96KQ7; Potency, µM (top dose mostly 102 µM), for the others: at the top dose activity, negative = inhibition, most hits filed as inhibitors; 350,000 tested, 8.8% active; further: on the % scale 0 is the no-effect control and ±100 the full control effect; nearly all actives have a fitted effect of over 75% in size
Target sequence (Q96KQ7 913-1193 limits assumed): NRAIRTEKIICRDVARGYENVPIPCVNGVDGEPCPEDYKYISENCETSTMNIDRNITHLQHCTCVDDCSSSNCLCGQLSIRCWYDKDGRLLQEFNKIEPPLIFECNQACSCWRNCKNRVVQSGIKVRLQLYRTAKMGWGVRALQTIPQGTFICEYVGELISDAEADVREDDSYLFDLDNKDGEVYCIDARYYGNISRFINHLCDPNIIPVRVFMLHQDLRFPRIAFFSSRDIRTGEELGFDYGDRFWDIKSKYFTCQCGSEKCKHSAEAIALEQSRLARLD
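Enzyme 20 nM + cpd, 15 min RT; add b-H3K9 pep 500 nM / SAM 20 uM; 2 h RT; anti-H3K9me1 Ab 0.5 ug/mL + SA donor / anti-rabbit acceptor beads 20 ug/mL each, 10 min; AlphaScreen read.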
L3MBTL1 inh: inhibitors of human L3MBTL1; AID 485360; AlphaScreen L3MBTL1–H3K9me1 peptide binding; 230,000 tested, 0.66% active; Potency, µM (doses to about 57.1 µM), without a hit: at the highest dose activity, negative = inhibition, hits mostly inhibitors; further: on the % scale 0 is the no-effect control and ±100 the full control effect; nearly all actives have a fitted effect of over 60% in size
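First, the protein-peptide complex forms for 30 min at room temperature (L3MBTL1 50 nM, biotinylated H3K9me1 peptide 75 nM). Next, compounds are pin-transferred and incubated 30 min. Finally, AlphaScreen beads are added and read after 30 min.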
* hit, by the source's call; ? = inconclusive; . = no result shown; [ ] = dose if it differs, or a comment. Rows were chosen to be rich in hits. Some 12% of all compounds tested hit in one or more screens of this group. The call rests on the fitted dose curve; in most records, active means well fitted curve in the direction sought with a large enough effect; inconclusive means small, poorly fitted or top-dose-only effect, or another doubt; inactive means no such curve, though single readings can be large; an effect the other way counts as inactive or inconclusive. Potency means the concentration at half of the fitted maximal effect.

SMILES	Sfp inh	HP1b binding inh	JMJD2A Tudor inh	BAZ2B block	G9a block	L3MBTL1 inh
Cc1ccc(N2CCN(C(=O)c3cccs3)CC2)cc1C	50µM*	5%	-31%	50µM*	-8%[0.501 µM]	1%[2.29 µM]
CC(=O)Oc1cccc(/C=c2\sc3nc(-c4ccco4)nn3c2=O)c1	-13%	0%	50µM*	-35%	?	?
O=C(N/N=C\c1ccc(Cl)s1)c1ccc(Cn2cccn2)o1	-1%	-10%	50µM*	8%	10%[59 µM]	9%
C/C(N)=C(/C#N)C(=O)COC(=O)c1cc(-c2ccc(Br)cc2)nc2ccccc12	3%	14%	-4%	16%	1.8µM*	34%
O=C(NCCCc1nc2ccccc2n1Cc1ccccc1Cl)c1ccco1	.	26%	-17%	-20%	7%[59 µM]	.
Brc1ccc(-c2nc3ccccn3c2Nc2ccc3c(c2)OCCO3)o1	.	9%	-18%	.	?	.
COc1ccc(C)cc1NC(=O)N1CCCc2ccccc21	?	69%	10%	36%	59%	-5%
S=c1[nH]nc(-c2ccncc2)n1/N=C/c1ccccc1	-7%	11%	7.9µM*	-7%	1.3µM*	1%
Cc1ccc(Oc2cc(NN3CCCCC3)c([N+](=O)[O-])cc2[N+](=O)[O-])c(Cl)c1	7%	?	?	?	?	-7%
CCN(CC)S(=O)(=O)c1ccc2c(c1)nc(SC(C)C(=O)NCC1CCCO1)n2CC (stereo not given)	11%	6%	-14%	-18%	79µM*	.
CC(NC(=O)COC(=O)Cc1cccs1)c1ccc(F)cc1 (stereo not given)	.	25%	-15%	.	.	.
CCOc1cc(/C=C2\C(=O)ON=C2C)ccc1OCc1ccccc1	22µM*	6%	-18%	-25%	13µM*	2%
CCCNC(=S)Nc1ccc(Br)cc1	10%	38%	-5%	4%	11%	0%
CCOC(=O)C1CCN(Cc2c(O)ccc3ccccc23)CC1	-9%	28%	-4%	13%	3.5µM*	-14%
O=C(O)CCCCCn1c(O)c(C=C2N=c3ccccc3=N2)sc1=S	?	-2%	-32%	50µM*	8.9µM*	-6%
CCOC(=O)C1(Cc2cccc(F)c2)CCN(Cc2nc(CC)[nH]c2C)CC1	2%	-4%	50µM*	?	40µM*	-26%
COC(=O)C1=C(C(=O)OC)[C@@H]2N(Cc3ccccc3)c3ccccc3[C@@]23C[C@@H](C(=O)OC)N(S(=O)(=O)c2ccc(OC)cc2)C3=N1	-13%	.	.	.	.	.
CCOC(=O)c1ccc(NC(=O)c2c(Cl)cc(C)nc2C)cc1	-13%	11%	-11%	-33%	50µM*	3%
Brc1ccc(CN2CCN(Cc3c[nH]c4ccccc34)CC2)cc1	56µM*	22µM*	2.2µM*	40µM*	50µM*	.
COC(=O)C(CCSC)NC(=O)c1cc2c(n(-c3ccc(C)cc3)c1=O)CC(C)(C)CC2=O (stereo not given)	.	24%	-19%	-6%	?	.
CCOc1ccc(-c2nnc(N(CC)C(=O)C3CCC3)s2)cc1	40µM*	11%	31%	21%	?	16%
CCc1ccc(CN(C(=O)c2nc(SC)ncc2Cl)C2CCS(=O)(=O)C2)cc1 (stereo not given)	.	23%	-12%	-6%	-27%[59 µM]	.
CCOC(=O)c1ccc(NC(=O)c2c(NCc3cccs3)sc3c2CCCCC3)cc1	.	-23%	56µM*	?	7.9µM*	.
COC(=O)Cn1c(=O)c(=O)n(CC(=O)OC)c2ccccc21	17%	-8%	-31%	-31%	15%[59 µM]	.
CC(Sc1ccc(S(=O)(=O)N(C)C)cn1)C(=O)NC1CCCC1 (stereo not given)	.	26%	-20%	-2%	22%[2.33 µM]	-3%
Cc1c(C(=O)NCc2ccccc2)oc2c1-c1[nH]ncc1CC2	.	36%	1%	?	?	.
Cc1cc(N2C(=O)C(O)=C(C(=O)c3cc4ccccc4o3)C2c2ccc(Cl)cc2)no1 (stereo not given)	8%	-3%	?	?	-7%[0.0925 µM]	.
COc1ccc(C2NC(=S)NC3=C2CCc2cc(OC)ccc23)cc1 (stereo not given)	-11%	-20%	?	?	40µM*	-18%
